High-throughput results: PubChem BioAssay, National Center for Advancing Translational Sciences (NCATS)
JMJD2A Tudor inh: qHTS Assay for Inhibitors of JMJD2A-Tudor Domain; AlphaScreen JMJD2A-Tudor / H3K4me3 peptide binding; AID 504339, 2011; Potency, µM (series often up to 114 µM), inactives show top-dose activity change, negative = inhibition, actives largely listed as inhibitors; 390,000 compounds, 4.4% hits; Lysine-specific demethylase 4A (Homo sapiens), O75164; also: % is scaled to controls: 0 for no effect and ±100 for the full control effect; nearly all actives have a fitted effect of over 50% in size
L3MBTL1 block: qHTS Assay for the Inhibitors of L3MBTL1. Lethal(3)malignant brain tumor-like protein 1 (Homo sapiens), Q9Y468. AlphaScreen L3MBTL1–H3K9me1 peptide binding. Potency, µM (highest dose often 57.1 µM), inactives show at the highest dose activity, negative = inhibition, actives largely listed as inhibitors. 230,000 compounds, 0.66% hits. AID 485360, 2010; also: % is scaled to controls: 0 for no effect and ±100 for the full control effect; nearly all actives have a fitted effect of over 60% in size
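AlphaScreen assay: L3MBTL1 (50 nM final) was preincubated 30 min at room temperature with biotinylated H3(1-15)K9me1 peptide (75 nM final), then 30 min with library compounds; streptavidin donor and nickel chelate acceptor beads (10 ug/mL final) added, 30 min dark.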
HP1b binding inh: HTS for Inhibitors of HP1-beta Chromodomain Interactions with Methylated Histone Tails. Chromobox protein homolog 1 (Homo sapiens), P83916. AlphaScreen HP1-beta / biotin-H3K9me3 peptide binding. Potency, µM (top dose mostly 114 µM), inactives show at the highest dose activity change, negative = inhibition, most hits filed as inhibitors. 390,000 compounds, 0.56% hits. AID 540317, 2011; also: nearly all actives have a fitted effect of over 70% in size
Target sequence (P83916 whole entry, looked up): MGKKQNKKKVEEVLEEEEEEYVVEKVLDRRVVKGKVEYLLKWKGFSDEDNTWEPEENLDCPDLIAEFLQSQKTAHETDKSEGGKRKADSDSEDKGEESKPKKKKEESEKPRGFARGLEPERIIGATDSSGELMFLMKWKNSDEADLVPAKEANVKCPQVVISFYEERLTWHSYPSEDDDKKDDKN
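Compound inhibition of the preformed complex between 50 nM HP1-beta and 50 nM biotinylated H3K9me3 peptide was read by AlphaScreen. Buffer was PBS pH 7.4 with 0.01% Tween-20. Incubations ran 30 min at room temperature, with 10 ug/mL donor/acceptor beads.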
Sfp PPTase inh: qHTS Assay for Inhibitors of Bacillus subtilis Sfp phosphopantetheinyl transferase (PPTase); 310,000 compounds, 3.5% hits; AID 1490, 2009; Potency, µM, for the others: largest response in the series, negative = inhibition, usual class: inhibitors; 4'-phosphopantetheinyl transferase ffp (Bacillus subtilis), Q9F4F7; Biochemical Sfp PPTase activity, qHTS;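 also: the enzyme is Sfp with the accession as filed and its product quenches rhodamine fluorescence; 0% = enzyme reaction without inhibitor and -100% = no enzyme wells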
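Sfp 15 nM + cpd, 15 min RT; start w/ rhodamine-CoA 5 uM, BHQ-2-YbbR 12.5 uM (final); 50 mM Hepes pH 7.6, 10 mM MgCl2, 0.01% NP-40, 0.01% BSA; read 525/598 nm at 0 and 30 min.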
G9a block: qHTS Assay for Inhibitors of Histone Lysine Methyltransferase G9a; Histone-lysine N-methyltransferase EHMT2 (Homo sapiens), Q96KQ7; G9a H3K9 monomethylation, AlphaScreen, 2 h; Potency, µM (top dose mostly 102 µM), inactives show at the top dose activity, negative = inhibition, usual class: inhibitors; 350,000 compounds, 8.8% hits; AID 504332, 2011; also: % is scaled to controls: 0 for no effect and ±100 for the full control effect; nearly all actives have a fitted effect of over 75% in size
Target sequence (Q96KQ7 913-1193 limits assumed): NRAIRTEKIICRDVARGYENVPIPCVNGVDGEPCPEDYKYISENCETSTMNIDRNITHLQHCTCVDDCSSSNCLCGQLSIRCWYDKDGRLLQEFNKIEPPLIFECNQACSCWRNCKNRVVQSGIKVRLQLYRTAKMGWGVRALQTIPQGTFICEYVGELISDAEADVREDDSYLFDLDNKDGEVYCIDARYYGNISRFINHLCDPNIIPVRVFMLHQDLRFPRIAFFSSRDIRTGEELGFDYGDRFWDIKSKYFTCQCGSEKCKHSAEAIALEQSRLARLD
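G9a (20 nM) was preincubated 15 min with compound, then reacted 2 h at room temperature with 500 nM biotin-H3K9 peptide and 20 µM SAM. Monomethyl-H3K9 detected by AlphaScreen using anti-H3K9me1 antibody.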
BAZ2B block: qHTS Assay for Inhibitors of BAZ2B; AlphaScreen BAZ2B-H3K14Ac peptide displacement; Bromodomain adjacent to zinc finger domain protein 2B (Homo sapiens), Q9UIF8; Potency, µM (doses to about 114 µM), without a hit: top-dose activity change, negative = inhibition, usual class: inhibitors; 360,000 compounds, 4.4% hits; also: % is scaled to controls: 0 for no effect and ±100 for the full control effect; nearly all actives have a fitted effect of over 60% in size
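Complex of BAZ2B and biotin-H3K14Ac (50 nM apiece) forms over 30 min at RT, then faces library compounds up to 110 uM for another 30 min; AlphaScreen beads added, 20 min dark incubation, luminescence read.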
Numbers without * were called inactive; ? = inconclusive; · = no result given; [ ] = remark or other dose. This is a sample that favours compounds with a hit; in the whole collection about 12% have one here. Calls follow the shape of the dose curve; as a rule, active = well fitted curve in the direction sought with a large enough effect; inconclusive = small, poorly fitted or top-dose-only effect, or another doubt; inactive = no such curve, though single readings can be large; an effect the other way counts as inactive or inconclusive. Potency is read from the fitted curve at half-maximal effect.

SMILES | JMJD2A Tudor inh | L3MBTL1 block | HP1b binding inh | Sfp PPTase inh | G9a block | BAZ2B block
COc1ccc(OC)c(N2C(=O)C(Cl)=C(N3CCCCC3)C2=O)c1 | -16% | -2% | 25% | 5% | ? | ·
O=[N+]([O-])c1ccc(Cl)c(-c2ccc(/C=N/n3cnnc3)o2)c1 | ? | · | -9% | -7% | 71µM* | ?
COC(=O)c1ccc(Cl)cc1NC(=O)N1CCC(CN2CCC(C)CC2)CC1 | -18% | · | 23% | · | -14%[59 µM] | 5%
O=S(=O)(c1cccnc1)N1CCn2cccc2C1c1ccccc1F (stereo unspecified) | -26% | -11% | -17% | · | 45µM* | ?
COCCOC(=O)c1c(C)n(C)c2ccc(OC(=O)c3c(OC)cccc3OC)cc12 | -19% | · | -21% | 28µM* | 8.9µM* | -27%
COc1ccc(CNC(=O)Cc2c(C)c3cc4c(C)coc4cc3oc2=O)cc1 | -29% | · | 4% | · | 2%[59 µM] | -15%
COP(=O)(OC)c1ccc(NCc2cc(O)ccc2O)cc1 | 3.5µM* | · | ? | · | · | ·
O=C(NC(=S)N1CCN(c2ccc(O)cc2)CC1)c1ccco1 | -5% | -3% | 11% | · | · | ·
Cc1cc(Cl)ccc1NNC(=O)c1cccs1 | -8%[57.1 µM] | 4% | 12% | -14% | · | -35%
NC(=O)C1CCCN(CC(O)COCc2ccc(Cl)cc2)C1 (stereo unspecified) | 18µM* | · | -32% | -8% | -10% | 50µM*
CC[n+]1c(/C=C/Nc2ccccc2)sc2ccccc21 | -18% | 6% | 19% | -18% | 7.9µM* | -6%
COc1cccc(C(=O)N2CCC(N3CC(C)OC(C)C3)CC2)c1 (stereo unspecified) | 6.3µM* | -12% | ? | -23% | 2.8µM* | 50µM*
COC(=O)c1[nH]c2c(c1C)C(=O)CC(c1ccccc1)C2 (stereo unspecified) | -24% | 7% | 5% | 25% | 8%[12.7 µM] | -2%
COc1ccc(N=CC2=C(O)c3ccccc3C2=O)c(OC)c1 | -25% | -8% | -17% | 9% | ? | ?
O=C(CSc1nc(-c2cccc(Cl)c2)nc2cc(=O)[nH]n12)Nc1ccccc1 | ? | · | -1% | · | -7%[59 µM] | 56µM*
Clc1ccc(N/N=C/c2cccnc2)cc1 | ? | -4% | 3% | -7% | 4µM* | ?
CN1CCN(c2ncc3c(n2)CCN(Cc2ccc(Br)s2)C3)CC1 | 79µM* | · | 11% | · | -6%[12.7 µM] | -28%
CN(C)c1ccc(/C=C/c2ccc3ccccc3[n+]2C)cc1 | 79µM* | -9% | ? | -22% | 7.9µM* | 45µM*
COc1ccc(C)cc1NCc1ccc(OC)c(C)c1OC | 20µM* | ? | ? | -29% | 8.9µM* | 22µM*
CCN(CCO)c1ccc(NC(=S)Nc2cccc(S(=O)(=O)N(C)C)c2)cc1 | -9%[11.4 µM] | · | -18% | 50µM* | ? | ?
CC(OC(=O)c1cc(=O)[nH]c2ccccc12)C(=O)Nc1ccccc1F (stereo unspecified) | 3% | 4% | 36% | · | 32µM* | 8%
Cc1n[nH]c(=O)c2c(NC(=O)CSc3nnnn3-c3ccc(O)cc3)oc(C)c12 | -12% | 10% | 10% | · | 5%[0.501 µM] | -2%
CCC(C)(C)n1nnnc1C(c1cc2cc(C)cc(C)c2[nH]c1=O)N1CCN(Cc2ccc3c(c2)OCO3)CC1 (stereo unspecified) | -15% | · | 31% | 63µM* | -4%[12.7 µM] | -21%
CCN1CCN(C(c2ccc(OC)cc2)c2c(O)cc(C)n(CCOC)c2=O)CC1 (stereo unspecified) | -26% | · | 11%[57 µM] | · | ? | -1%
CCOc1ccc2ccccc2c1/C=N/NC(=O)c1ccncc1 | -20% | 0% | 34% | -5% | · | -11%
SMILES | JMJD2A Tudor inh | L3MBTL1 block | HP1b binding inh | Sfp PPTase inh | G9a block | BAZ2B block
Cc1ccccc1Nc1c(-c2ccccn2)nc2ccccn12 | 50µM* | · | -5% | -39% | 40µM* | 10µM*
Cc1cccc(C(=O)Nc2ccc(N3CC=C(c4ccccc4C)CC3)c(C(=O)O)c2)c1 | ? | · | -7% | · | ? | 45µM*
NC1=NC(=O)/C(=C/c2ccccc2OS(=O)(=O)c2ccccc2)S1 | -18% | -6% | 20% | 0% | ? | -9%
Cc1cc(C)c2c(c1)C1C=CCC1C(C(=O)O)N2 (stereo unspecified) | 20µM* | · | 20µM* | · | · | ·
Cc1cc(Nc2ccc(Cl)cc2)n(-c2ccccc2)n1 | -3% | · | 45% | -4% | -6%[59 µM] | -3%
COC(=O)c1ccc(CCc2cc(O)ccc2O)cc1 | 6.3µM* | · | ? | · | · | ·
Cc1cccc(OCC(=O)Nc2nnc(-c3ccco3)s2)c1 | -3% | -14% | 35% | -9% | 50µM* | -32%
COc1ccccc1C(=O)NCC(=O)NNC(=O)c1cccs1 | 17% | 3% | 40% | · | · | ·
COc1ccc2oc(=O)c(C(=O)NCc3ccc(F)cc3)cc2c1 | -7% | -4% | 40% | 5% | 15% | 3%
C[C@]12CC[C@H]3c4ccc(O)cc4CC[C@@H]3[C@H]1CC[C@@H]2OP(=O)(O)O | · | · | · | 6% | 19%[59 µM] | ·
COc1ncc2nc(-c3ccccc3)c(=O)n(-c3ccccc3)c2n1 | · | · | · | 18% | 4%[0.501 µM] | ·
CN1CCN(c2ncc3nc(-c4cccs4)c(=O)n(Cc4cccs4)c3n2)CC1 | · | · | · | ? | 24%[0.501 µM] | ·
Cc1ccc(NS(=O)(=O)c2cc3c(cc2-c2ccsc2)NC(=O)CO3)cc1C | -29% | · | · | · | · | ·
CC(C)Oc1ccccc1/C=N/Nc1ccccc1[N+](=O)[O-] | 14µM* | 11µM* | ? | -5% | 3.5µM* | 5.6µM*
OCC1CCCN(C(=S)Nc2ccc(Nc3ccccc3)cc2)C1 (stereo unspecified) | ? | -25% | ? | -4% | 18µM* | ?
CO[C@H]1COC(=O)[C@H]2CCCN2C(=O)C/C=C\[C@@H](C)[C@H](OC)COC(=O)[C@@H](OCc2ccccc2)/C=C\[C@@H]1C | · | · | · | 4% | · | ·
O=C(Nc1ccnn1C1CCN(C2CCCCC2)CC1)c1cccc(F)c1 | 25µM* | · | 37% | 10% | · | 10%
C/C(=N\Nc1cccc(C(=O)O)c1)c1cc2ccccc2o1 | ? | -18% | -10% | 0% | 50µM* | ?
Oc1ccc(C=NN=Cc2ccco2)c(O)c1 | -24% | · | 20% | · | · | ·
Cc1ccc(-c2csc(NC(=O)CSc3nc(C)cc(=O)[nH]3)n2)cc1 | ? | · | 11% | -1% | 45µM* | ?
O=c1c2cn[nH]c2[nH]c(=S)n1-c1ccccc1F | ? | 1% | -14% | -12% | 8.9µM* | ?
